Experiment in all cases: DAPPL (digital affinity profiling via proximity ligation, sequencing); 10 mM Tris-HCl pH 7.5, 50 mM NaCl, 1 mM DTT, 4% glycerol, room temperature, 30 min; GST-TFs on glutathione beads, 16-mer random dsDNA library, 0.1% formaldehyde crosslink after washing; high values mean tight binding
Assay [1] concerns the target T1, FLI1 (Homo sapiens, UniProt Q01543 1-452).
T1 sequence: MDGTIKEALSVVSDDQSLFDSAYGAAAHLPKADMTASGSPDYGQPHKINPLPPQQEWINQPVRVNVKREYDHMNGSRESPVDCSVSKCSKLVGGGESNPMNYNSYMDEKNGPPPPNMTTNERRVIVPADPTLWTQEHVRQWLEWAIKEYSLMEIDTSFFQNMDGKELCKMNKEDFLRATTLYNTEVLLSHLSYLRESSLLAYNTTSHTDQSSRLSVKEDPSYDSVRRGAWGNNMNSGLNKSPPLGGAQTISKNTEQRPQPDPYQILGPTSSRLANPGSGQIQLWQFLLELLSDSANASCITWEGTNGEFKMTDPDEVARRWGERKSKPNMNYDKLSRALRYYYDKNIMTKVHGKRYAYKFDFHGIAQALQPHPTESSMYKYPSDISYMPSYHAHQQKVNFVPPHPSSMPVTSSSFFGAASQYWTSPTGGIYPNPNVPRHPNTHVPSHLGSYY
To be noted: protein: recombinant; tags: N-terminal GST; dsDNA, one strand shown. The procedure, abridged: (§1)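 A tag-only sample was pooled with DNA-barcoded human transcription factors that had been expressed in yeast as GST fusions and captured on glutathione beads. The pools were incubated for 30 min at room temperature with 200 nmole of a random double-stranded 16-mer DNA library in Tris/NaCl/DTT/glycerol buffer, then washed, crosslinked with 0.1% formaldehyde, proximity-ligated (BsaI/T4 ligase, 1 h, 37 °C), PCR-amplified and sequenced on an Illumina NextSeq500. Binding signal is each hexamer's read frequency for a factor divided by its frequency for the tag-only sample.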

The target in assay [2] is T2, ELK1 (Homo sapiens, UniProt P19419 1-428).
T2 sequence: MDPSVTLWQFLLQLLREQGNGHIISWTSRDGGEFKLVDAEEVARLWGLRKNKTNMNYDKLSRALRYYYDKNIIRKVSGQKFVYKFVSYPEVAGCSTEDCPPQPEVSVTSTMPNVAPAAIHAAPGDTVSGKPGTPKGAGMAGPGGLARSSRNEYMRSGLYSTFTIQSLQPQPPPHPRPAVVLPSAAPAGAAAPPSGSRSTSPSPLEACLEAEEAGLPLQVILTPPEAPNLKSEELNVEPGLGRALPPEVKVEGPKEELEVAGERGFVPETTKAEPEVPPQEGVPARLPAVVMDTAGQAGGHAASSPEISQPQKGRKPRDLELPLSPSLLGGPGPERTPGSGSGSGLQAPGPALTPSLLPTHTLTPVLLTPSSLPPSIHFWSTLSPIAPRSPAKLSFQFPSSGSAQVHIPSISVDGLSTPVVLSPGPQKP
Conditions: protein: recombinant; tags: N-terminal GST; dsDNA, one strand shown. The procedure, abridged: as §1

The target in assay [3] is T3, GABPA (Homo sapiens, UniProt Q06546 1-454).
T3 sequence: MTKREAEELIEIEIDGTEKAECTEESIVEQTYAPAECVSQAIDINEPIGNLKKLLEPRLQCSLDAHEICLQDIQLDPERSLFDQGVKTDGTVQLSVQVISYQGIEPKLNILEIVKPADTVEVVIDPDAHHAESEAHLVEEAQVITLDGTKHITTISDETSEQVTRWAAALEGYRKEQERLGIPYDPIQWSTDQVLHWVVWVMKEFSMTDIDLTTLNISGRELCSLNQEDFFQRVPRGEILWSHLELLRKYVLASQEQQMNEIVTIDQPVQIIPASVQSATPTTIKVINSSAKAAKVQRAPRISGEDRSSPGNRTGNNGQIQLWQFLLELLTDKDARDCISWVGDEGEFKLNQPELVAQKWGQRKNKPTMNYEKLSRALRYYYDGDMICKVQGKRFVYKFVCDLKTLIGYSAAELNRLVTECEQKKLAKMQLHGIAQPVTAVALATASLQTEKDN
Conditions: protein: recombinant; tags: N-terminal GST; dsDNA, one strand shown. The procedure, abridged: as §1

Assay [4] concerns the target T4, ERG (Homo sapiens, UniProt P11308 1-479).
T4 sequence: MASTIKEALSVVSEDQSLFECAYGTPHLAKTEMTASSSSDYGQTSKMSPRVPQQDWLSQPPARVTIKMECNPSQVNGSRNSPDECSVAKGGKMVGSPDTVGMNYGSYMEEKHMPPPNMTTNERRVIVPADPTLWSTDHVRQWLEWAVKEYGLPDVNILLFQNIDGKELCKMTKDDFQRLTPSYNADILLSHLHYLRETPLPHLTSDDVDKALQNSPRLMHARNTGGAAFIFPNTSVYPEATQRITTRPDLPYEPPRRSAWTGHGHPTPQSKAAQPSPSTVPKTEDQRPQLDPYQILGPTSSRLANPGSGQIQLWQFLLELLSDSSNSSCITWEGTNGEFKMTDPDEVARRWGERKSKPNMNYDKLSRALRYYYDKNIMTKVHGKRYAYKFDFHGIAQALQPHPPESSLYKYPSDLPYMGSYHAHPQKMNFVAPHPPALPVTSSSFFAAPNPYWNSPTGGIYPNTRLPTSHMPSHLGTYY
To be noted: protein: recombinant; tags: N-terminal GST; dsDNA, one strand shown. The procedure, abridged:
as §1

Assay [5] addresses ELF1 (Homo sapiens, UniProt P32519 1-619). To be noted: protein: recombinant; tags: N-terminal GST; dsDNA, one strand shown. Summed up: as §1
Assay [6] deals with T5, EHF (Homo sapiens, UniProt Q9NZC4 1-300).
T5 sequence: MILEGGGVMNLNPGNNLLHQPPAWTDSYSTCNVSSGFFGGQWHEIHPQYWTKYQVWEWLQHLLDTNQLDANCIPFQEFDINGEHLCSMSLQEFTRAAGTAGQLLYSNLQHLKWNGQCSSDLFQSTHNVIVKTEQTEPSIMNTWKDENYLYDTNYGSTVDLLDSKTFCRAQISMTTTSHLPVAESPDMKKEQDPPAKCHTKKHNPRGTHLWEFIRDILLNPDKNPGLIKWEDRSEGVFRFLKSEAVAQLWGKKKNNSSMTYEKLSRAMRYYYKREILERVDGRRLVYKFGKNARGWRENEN
To be noted: protein: recombinant; tags: N-terminal GST; dsDNA, one strand shown. The procedure, abridged:
as §1

Assay [7] has as its target SPI1 (Homo sapiens, UniProt P17947 1-270). Conditions: protein: recombinant; tags: N-terminal GST; dsDNA, one strand shown. The procedure, abridged:
as §1

Assay [8] deals with SPIB (Homo sapiens, UniProt Q01892 1-262). Conditions: protein: recombinant; tags: N-terminal GST; dsDNA, one strand shown. The procedure, abridged:
as §1

Assay [9] deals with T6, ELK3 (Homo sapiens, UniProt P41970 1-407).
T6 sequence: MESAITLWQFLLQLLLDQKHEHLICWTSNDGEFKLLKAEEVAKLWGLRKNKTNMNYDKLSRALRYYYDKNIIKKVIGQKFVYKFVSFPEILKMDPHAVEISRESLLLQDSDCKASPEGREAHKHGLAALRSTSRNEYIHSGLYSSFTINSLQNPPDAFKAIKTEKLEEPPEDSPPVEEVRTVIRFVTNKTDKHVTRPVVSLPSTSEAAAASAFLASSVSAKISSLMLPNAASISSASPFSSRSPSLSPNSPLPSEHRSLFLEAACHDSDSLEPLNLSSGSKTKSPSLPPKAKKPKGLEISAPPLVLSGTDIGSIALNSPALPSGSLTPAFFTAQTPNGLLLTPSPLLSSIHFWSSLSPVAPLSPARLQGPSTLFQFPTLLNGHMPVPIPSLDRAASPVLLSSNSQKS
Conditions: protein: recombinant; tags: N-terminal GST; dsDNA, one strand shown. Summed up: as §1

The target of assay [10] is T7, FEV (Homo sapiens, UniProt Q99581 1-238).
T7 sequence: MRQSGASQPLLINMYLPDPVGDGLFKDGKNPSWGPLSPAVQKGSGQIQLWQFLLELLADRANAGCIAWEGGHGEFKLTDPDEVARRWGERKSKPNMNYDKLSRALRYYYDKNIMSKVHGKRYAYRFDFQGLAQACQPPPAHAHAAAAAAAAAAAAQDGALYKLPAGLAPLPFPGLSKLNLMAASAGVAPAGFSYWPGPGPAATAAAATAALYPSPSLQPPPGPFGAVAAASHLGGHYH
Conditions: protein: recombinant; tags: N-terminal GST; dsDNA, one strand shown. The procedure, abridged: as §1

Assay [11] concerns the target ETV5 (Homo sapiens, UniProt P41161 1-510). Conditions: protein: recombinant; tags: N-terminal GST; dsDNA, one strand shown. The procedure, abridged:
as §1

For assay [12], the target named is HSF1 (Homo sapiens, UniProt Q00613 1-529). To be noted: protein: recombinant; tags: N-terminal GST; chain copies: 3; dsDNA, one strand shown. Summed up:
as §1

Assay [13] concerns the target T8, SPIC (Homo sapiens, UniProt Q8N5J4 1-248).
T8 sequence: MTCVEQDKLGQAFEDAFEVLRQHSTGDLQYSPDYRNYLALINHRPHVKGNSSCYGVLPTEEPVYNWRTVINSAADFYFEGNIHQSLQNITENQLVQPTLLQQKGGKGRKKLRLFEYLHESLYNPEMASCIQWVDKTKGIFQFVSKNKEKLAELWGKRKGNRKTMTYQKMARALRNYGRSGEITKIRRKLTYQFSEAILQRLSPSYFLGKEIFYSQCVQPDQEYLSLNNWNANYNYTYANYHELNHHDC
To be noted: protein: recombinant; tags: N-terminal GST; dsDNA, one strand shown. Summed up: as §1

In assay [14] the target is ELF4 (Homo sapiens, UniProt Q99607 1-663). To be noted: protein: recombinant; tags: N-terminal GST; dsDNA, one strand shown. Summed up:
as §1

Assay [15] deals with T9, ELK4 (Homo sapiens, UniProt P28324-2 1-405).
T9 sequence: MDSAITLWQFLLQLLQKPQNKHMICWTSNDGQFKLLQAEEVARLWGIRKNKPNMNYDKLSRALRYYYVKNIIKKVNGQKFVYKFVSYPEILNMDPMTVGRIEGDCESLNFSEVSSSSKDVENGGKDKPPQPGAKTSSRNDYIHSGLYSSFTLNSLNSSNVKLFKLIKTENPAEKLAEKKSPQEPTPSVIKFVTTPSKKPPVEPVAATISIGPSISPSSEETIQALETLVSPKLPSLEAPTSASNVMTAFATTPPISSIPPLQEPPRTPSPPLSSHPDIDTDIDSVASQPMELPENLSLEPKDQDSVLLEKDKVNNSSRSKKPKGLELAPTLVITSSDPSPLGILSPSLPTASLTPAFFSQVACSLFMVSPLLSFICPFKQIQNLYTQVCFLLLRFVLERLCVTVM
To be noted: protein: recombinant; tags: N-terminal GST; dsDNA, one strand shown. Summed up: as §1

The target of assay [16] is T10, ETV2 (Homo sapiens, UniProt O00321 1-342).
T10 sequence: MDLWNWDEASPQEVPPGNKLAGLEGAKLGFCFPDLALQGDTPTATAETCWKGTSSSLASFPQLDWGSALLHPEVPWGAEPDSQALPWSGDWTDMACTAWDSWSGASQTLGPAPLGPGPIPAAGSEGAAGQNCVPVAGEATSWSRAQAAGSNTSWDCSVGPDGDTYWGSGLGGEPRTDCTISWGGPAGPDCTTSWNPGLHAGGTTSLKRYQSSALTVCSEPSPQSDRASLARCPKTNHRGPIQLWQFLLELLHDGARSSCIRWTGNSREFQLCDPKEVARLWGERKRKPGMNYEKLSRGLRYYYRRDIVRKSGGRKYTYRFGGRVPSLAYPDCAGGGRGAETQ
To be noted: protein: recombinant; tags: N-terminal GST; dsDNA, one strand shown. The procedure, abridged: as §1

Assay [17] deals with T11, ELF3 (Homo sapiens, UniProt P78545 1-371).
T11 sequence: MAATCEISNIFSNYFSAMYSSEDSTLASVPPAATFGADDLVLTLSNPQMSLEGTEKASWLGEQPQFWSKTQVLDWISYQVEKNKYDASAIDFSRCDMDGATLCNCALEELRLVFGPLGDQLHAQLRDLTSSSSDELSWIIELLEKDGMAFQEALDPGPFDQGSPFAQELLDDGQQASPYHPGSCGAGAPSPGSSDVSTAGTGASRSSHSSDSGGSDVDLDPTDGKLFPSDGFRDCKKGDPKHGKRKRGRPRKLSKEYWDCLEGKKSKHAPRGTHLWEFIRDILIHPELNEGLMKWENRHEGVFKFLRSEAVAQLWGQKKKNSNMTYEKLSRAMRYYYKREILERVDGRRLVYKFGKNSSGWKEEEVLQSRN
To be noted: protein: recombinant; tags: N-terminal GST; dsDNA, one strand shown. Summed up:
as §1

In assay [18] the target is CRX (Homo sapiens, UniProt O43186 1-299). Conditions: protein: recombinant; tags: N-terminal GST; dsDNA, one strand shown. The procedure, abridged: as §1
Chain of CRX (O43186 whole entry): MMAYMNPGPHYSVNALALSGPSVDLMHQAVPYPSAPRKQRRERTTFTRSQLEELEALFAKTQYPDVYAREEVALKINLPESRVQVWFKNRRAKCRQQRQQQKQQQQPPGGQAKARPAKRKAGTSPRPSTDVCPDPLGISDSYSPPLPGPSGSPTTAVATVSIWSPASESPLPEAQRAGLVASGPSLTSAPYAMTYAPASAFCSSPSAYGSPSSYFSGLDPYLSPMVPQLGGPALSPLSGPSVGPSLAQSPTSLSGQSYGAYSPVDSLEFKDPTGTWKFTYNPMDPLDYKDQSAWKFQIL
In assay [19] the target is ETV1 (Homo sapiens, UniProt P50549 1-477). Conditions: protein: recombinant; tags: N-terminal GST; dsDNA, one strand shown. The procedure, abridged:
as §1

Chain of ELF1 (P32519 whole entry): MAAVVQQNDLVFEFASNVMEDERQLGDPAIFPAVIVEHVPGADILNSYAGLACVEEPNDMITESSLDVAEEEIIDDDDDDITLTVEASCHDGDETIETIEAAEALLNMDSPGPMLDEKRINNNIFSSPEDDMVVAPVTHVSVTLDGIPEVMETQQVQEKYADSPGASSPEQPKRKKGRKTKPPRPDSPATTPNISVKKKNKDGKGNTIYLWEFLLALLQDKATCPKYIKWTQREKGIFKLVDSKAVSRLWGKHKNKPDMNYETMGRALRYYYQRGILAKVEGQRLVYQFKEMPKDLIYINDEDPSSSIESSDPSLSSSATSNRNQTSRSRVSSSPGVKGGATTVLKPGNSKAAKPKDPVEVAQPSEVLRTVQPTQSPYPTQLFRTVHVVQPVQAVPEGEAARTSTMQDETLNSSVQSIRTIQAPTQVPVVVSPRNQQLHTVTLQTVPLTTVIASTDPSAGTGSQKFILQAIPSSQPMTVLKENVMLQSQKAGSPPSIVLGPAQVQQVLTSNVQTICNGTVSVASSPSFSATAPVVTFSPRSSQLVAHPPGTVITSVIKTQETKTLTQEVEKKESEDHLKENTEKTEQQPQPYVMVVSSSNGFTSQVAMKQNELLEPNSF
Chain of ETV5 (P41161 whole entry): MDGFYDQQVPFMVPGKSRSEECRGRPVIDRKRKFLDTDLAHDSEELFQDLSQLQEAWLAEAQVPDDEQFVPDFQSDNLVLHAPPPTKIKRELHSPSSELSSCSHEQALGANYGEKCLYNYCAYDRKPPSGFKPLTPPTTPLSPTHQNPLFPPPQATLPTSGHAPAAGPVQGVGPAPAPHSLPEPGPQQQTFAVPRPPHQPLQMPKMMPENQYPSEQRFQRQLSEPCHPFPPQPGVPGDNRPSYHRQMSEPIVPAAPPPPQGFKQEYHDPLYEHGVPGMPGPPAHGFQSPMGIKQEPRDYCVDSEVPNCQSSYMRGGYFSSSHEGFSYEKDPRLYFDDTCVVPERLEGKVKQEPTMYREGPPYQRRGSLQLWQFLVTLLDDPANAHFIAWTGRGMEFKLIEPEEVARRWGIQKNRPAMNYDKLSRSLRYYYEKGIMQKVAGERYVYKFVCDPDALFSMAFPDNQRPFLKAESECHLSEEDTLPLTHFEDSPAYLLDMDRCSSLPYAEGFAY
Chain of HSF1 (Q00613 whole entry): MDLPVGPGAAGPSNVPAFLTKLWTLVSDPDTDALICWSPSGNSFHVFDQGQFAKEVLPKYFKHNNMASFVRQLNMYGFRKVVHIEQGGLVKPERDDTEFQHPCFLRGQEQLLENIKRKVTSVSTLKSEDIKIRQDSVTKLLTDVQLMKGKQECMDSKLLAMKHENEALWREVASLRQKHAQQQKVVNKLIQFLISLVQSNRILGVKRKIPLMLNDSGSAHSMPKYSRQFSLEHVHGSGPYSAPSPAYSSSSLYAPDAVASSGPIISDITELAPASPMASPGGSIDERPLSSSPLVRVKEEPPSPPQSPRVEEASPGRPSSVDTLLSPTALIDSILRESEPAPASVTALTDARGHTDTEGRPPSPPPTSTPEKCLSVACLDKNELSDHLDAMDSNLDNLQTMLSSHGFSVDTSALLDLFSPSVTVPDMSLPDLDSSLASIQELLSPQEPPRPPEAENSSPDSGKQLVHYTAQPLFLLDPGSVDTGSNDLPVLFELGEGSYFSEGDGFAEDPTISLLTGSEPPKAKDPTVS
Chain of SPIB (Q01892 whole entry): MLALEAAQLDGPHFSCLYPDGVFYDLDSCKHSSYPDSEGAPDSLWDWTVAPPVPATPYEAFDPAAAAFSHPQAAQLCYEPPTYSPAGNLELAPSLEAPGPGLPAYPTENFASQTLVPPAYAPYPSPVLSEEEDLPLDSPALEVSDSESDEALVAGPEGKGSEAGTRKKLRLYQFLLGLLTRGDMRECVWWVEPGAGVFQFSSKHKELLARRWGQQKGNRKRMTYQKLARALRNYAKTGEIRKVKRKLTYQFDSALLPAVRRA
Chain of ETV1 (P50549 whole entry): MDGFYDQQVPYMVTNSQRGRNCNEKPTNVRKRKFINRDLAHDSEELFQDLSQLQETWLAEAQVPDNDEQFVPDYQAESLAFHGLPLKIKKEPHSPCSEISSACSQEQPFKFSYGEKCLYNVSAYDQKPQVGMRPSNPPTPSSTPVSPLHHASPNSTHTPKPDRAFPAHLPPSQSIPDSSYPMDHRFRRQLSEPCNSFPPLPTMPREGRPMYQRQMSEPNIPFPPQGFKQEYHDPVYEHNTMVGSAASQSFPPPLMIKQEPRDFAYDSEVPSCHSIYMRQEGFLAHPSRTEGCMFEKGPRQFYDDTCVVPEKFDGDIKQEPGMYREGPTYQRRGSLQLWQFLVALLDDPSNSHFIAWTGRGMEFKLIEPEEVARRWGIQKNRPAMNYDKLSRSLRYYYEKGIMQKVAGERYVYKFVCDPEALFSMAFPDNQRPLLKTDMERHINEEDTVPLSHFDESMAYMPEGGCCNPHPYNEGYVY
Chain of ELF4 (Q99607 whole entry): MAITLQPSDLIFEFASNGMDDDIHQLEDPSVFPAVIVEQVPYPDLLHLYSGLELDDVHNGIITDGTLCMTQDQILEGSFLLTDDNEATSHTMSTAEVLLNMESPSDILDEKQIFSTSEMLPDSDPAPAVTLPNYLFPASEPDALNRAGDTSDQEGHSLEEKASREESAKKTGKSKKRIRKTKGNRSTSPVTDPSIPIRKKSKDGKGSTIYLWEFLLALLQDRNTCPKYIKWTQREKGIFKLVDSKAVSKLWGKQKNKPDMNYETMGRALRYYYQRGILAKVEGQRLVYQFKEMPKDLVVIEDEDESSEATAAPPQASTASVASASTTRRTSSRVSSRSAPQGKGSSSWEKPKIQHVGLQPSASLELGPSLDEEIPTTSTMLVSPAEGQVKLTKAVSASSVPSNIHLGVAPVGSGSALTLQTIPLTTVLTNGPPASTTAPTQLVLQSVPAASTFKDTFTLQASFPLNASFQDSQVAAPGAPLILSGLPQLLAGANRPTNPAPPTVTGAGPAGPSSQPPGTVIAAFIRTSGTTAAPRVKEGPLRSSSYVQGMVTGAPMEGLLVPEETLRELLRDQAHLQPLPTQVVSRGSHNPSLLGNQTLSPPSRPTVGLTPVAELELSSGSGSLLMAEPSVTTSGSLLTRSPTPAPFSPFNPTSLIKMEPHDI

AGCCCC: the binding signal is 1.09 fold enrichment (6-mer frequency, TF over GST control) in assay [1]; 1.01 fold enrichment (6-mer frequency, TF over GST control) in assay [2]; 1.11 fold enrichment (6-mer frequency, TF over GST control) in assay [3]; 1.06 fold enrichment (6-mer frequency, TF over GST control) in assay [4]; 1.05 fold enrichment (6-mer frequency, TF over GST control) in assay [5]; 1.05 fold enrichment (6-mer frequency, TF over GST control) in [6]. The binding signal was 1.02 fold enrichment (6-mer frequency, TF over GST control) in assay [7]; 1.08 fold enrichment (6-mer frequency, TF over GST control) in assay [8]; 1.07 fold enrichment (6-mer frequency, TF over GST control) in assay [9]; 1.12 fold enrichment (6-mer frequency, TF over GST control) in assay [10]; 1.14 fold enrichment (6-mer frequency, TF over GST control) in assay [11]; 1.02 fold enrichment (6-mer frequency, TF over GST control) in assay [12]. Further, the binding signal was 1.09 fold enrichment (6-mer frequency, TF over GST control) in assay [13]; 1.07 fold enrichment (6-mer frequency, TF over GST control) in [14]; 1.17 fold enrichment (6-mer frequency, TF over GST control) in assay [15]; 1.23 fold enrichment (6-mer frequency, TF over GST control) in assay [16]; 1.15 fold enrichment (6-mer frequency, TF over GST control) in assay [17]; 1.17 fold enrichment (6-mer frequency, TF over GST control) in [18]. Moreover, the binding signal in assay [19] is 1.02 fold enrichment (6-mer frequency, TF over GST control).

The record behind these values is article PMC7862700, “An all-to-all approach to the identification of sequence-specific readers for epigenetic DNA modifications on cytosine”.
